# Source: paper PMC5540273 (PLoS ONE, 2017)
# Values joined by “and” are separate entries in the source; they are usually repeats but may differ in a detail not shown here. Equal values may be shown once. Read-outs that look alike come from different tables or passages of the source.
# What was measured:
# [1] = system: ACVR2B; conditions: n = 1
# [2] = system: ACVRL1; conditions: concentration: 1 μM, replicates: in singlicate; n = 1
# [3] = system: T1, ADCK3; conditions: n = 1
# T1 construct: gene CABC1
# [4] = system: ADCK4; conditions: n = 1
# [5] = system: AKT1; conditions: concentration: 1 μM, replicates: in singlicate; n = 1
# [6] = system: AKT2; conditions: n = 1
# [7] = system: AKT3; conditions: concentration: 1 μM, replicates: in singlicate; n = 1
# [8] = system: ALK; conditions: n = 1
# [9] = system: T2, AMPK-alpha1; conditions: n = 1
# T2 construct: gene PRKAA1
# [10] = system: T3, AMPK-alpha2; conditions: n = 1
# T3 construct: gene PRKAA2
# [11] = system: ANKK1; conditions: n = 1
# [12] = system: T4, ARK5; conditions: n = 1
# T4 construct: gene NUAK1
# [13] = system: T5, ASK1; conditions: n = 1
# T5 construct: gene MAP3K5
# [14] = system: T6, ASK2; conditions: n = 1
# T6 construct: gene MAP3K6
# [15] = system: AURKA; conditions: n = 1
# [16] = system: AURKB; conditions: n = 1
# [17] = system: AURKC; conditions: n = 1
# [18] = system: AXL; conditions: n = 1
# [19] = system: T7, BIKE; conditions: n = 1
# T7 construct: gene BMP2K
# [20] = system: BLK; conditions: n = 1
# [21] = concentration: 1 μM, replicates: in singlicate
# [22] = concentration: 1 μM,replicates: in singlicate, 1 µM
# 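Also: KINOMEscan kinase panel screen.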
compound,measurement,setting,value
COc1ccc(Nc2nccc(NCCNC(=O)Nc3ccccc3F)n2)cc1 [GSK1379901],%Inh,[1]; [21],0%
same,%Inh,[2],0%
same,%Inh,[3]; [21],15%
same,%Inh,[4]; [21],25%
same,%Inh,[5],0%
same,%Inh,[6]; [21],0%
same,%Inh,[7],0%
same,%Inh,[8]; [21],48%
same,%Inh,[9]; [21],0%
same,%Inh,[10]; [21],0%
same,%Inh,[11]; [21],22%
same,%Inh,[12]; [21],23%
same,%Inh,[13]; [21],0%
same,%Inh,[14]; [21],4%
same,%Inh,[15]; [21],12%
same,%Inh,[16]; [21],36%
same,%Inh,[17]; [21],28%
same,%Inh,[18]; [21],0%
same,%Inh,[19]; [21],12%
same,%Inh,[20]; [21],0%
Cn1cncc1-c1ccc2ncnc(Nc3ccc(OCc4ccccc4)cc3)c2c1 [GW320571],%Inh,[1]; [21],16%
same,%Inh,[2],23%
same,%Inh,[3]; [21],27%
same,%Inh,[4]; [21],15%
same,%Inh,[5],0%
same,%Inh,[6]; [21],20%
same,%Inh,[7],10%
same,%Inh,[8]; [21],21%
same,%Inh,[9]; [21],35%
same,%Inh,[10]; [21],20%
same,%Inh,[11]; [21],0%
same,%Inh,[12]; [21],72%
same,%Inh,[13]; [21],16%
same,%Inh,[14]; [21],7%
same,%Inh,[15]; [21],0%
same,%Inh,[16]; [21],100%
same,%Inh,[17]; [21],38%
same,%Inh,[18]; [21],10%
same,%Inh,[19]; [21],23%
same,%Inh,[20]; [21],13%
Cc1ccc(NC(=O)Nc2cc(C(C)(C)C)nn2-c2ccccc2)cc1 [GSK1014915],%Inh,[1]; [21],5%
same,%Inh,[2],5%
same,%Inh,[3]; [21],25%
same,%Inh,[4]; [21],25%
same,%Inh,[5],0%
same,%Inh,[6]; [21],14%
same,%Inh,[7],20%
same,%Inh,[8]; [21],28%
same,%Inh,[9]; [21],0%
same,%Inh,[10]; [21],11%
same,%Inh,[11]; [21],0%
same,%Inh,[12]; [21],0%
same,%Inh,[13]; [21],1%
same,%Inh,[14]; [21],22%
same,%Inh,[15]; [21],0%
same,%Inh,[16]; [21],17%
same,%Inh,[17]; [21],18%
same,%Inh,[18]; [21],2%
same,%Inh,[19]; [21],22%
same,%Inh,[20]; [21],20%
COc1ccc(C2=C(Nc3cccc(C(=O)O)c3)C(=O)NC2=O)cc1 [SB-390765],%Inh,[1]; [21],0%
same,%Inh,[2],1%
same,%Inh,[3]; [21],0%
same,%Inh,[4]; [21],0%
same,%Inh,[5],1%
same,%Inh,[6]; [21],0%
same,%Inh,[7],14%
same,%Inh,[8]; [21],2%
same,%Inh,[9]; [21],23%
same,%Inh,[10]; [21],2%
same,%Inh,[11]; [21],6%
same,%Inh,[12]; [21],5%
same,%Inh,[13]; [21],9%
same,%Inh,[14]; [21],21%
same,%Inh,[15]; [21],18%
same,%Inh,[16]; [21],26%
same,%Inh,[17]; [21],0%
same,%Inh,[18]; [21],19%
same,%Inh,[19]; [21],18%
same,%Inh,[20]; [21],0%
CC(=O)Nc1nc2cnc(Nc3cc(NC(=O)c4cccc(CCC#N)c4)ccc3C)nc2s1,%Inh,[1]; [21],0%
same,%Inh,[2],15%
same,%Inh,[3]; [21],4%
same,%Inh,[4]; [21],0%
same,%Inh,[5],17%
same,%Inh,[6]; [21],33%
same,%Inh,[7],0%
same,%Inh,[8]; [21],0%
same,%Inh,[9]; [21],8%
same,%Inh,[10]; [21],7%
same,%Inh,[11]; [21],0%
same,%Inh,[12]; [21],7%
same,%Inh,[13]; [21],0%
same,%Inh,[14]; [21],16%
same,%Inh,[15]; [21],12%
same,%Inh,[16]; [21],18%
same,%Inh,[17]; [21],7%
same,%Inh,[18]; [21],0%
same,%Inh,[19]; [21],10%
same,%Inh,[20]; [21],0%
CSc1nn2c(=O)cc(N3CCOCC3)nc2n1Cc1cccc(C(F)(F)F)c1C [GSK2363608],%Inh,[1]; [22],3% and 0%
same,%Inh,[2],0%
same,%Inh,[3]; [22],5% and 0%
same,%Inh,[4]; [22],31% and 22%
same,%Inh,[5],0%
same,%Inh,[6]; [22],9% and 13%
same,%Inh,[7],0%
same,%Inh,[8]; [22],23% and 31%
same,%Inh,[9]; [22],0% and 2%
same,%Inh,[10]; [22],14% and 0%
same,%Inh,[11]; [22],0% and 10%
same,%Inh,[12]; [22],13% and 8%
same,%Inh,[13]; [22],14% and 0%
same,%Inh,[14]; [22],86% and 7%
same,%Inh,[15]; [22],0% and 1%
same,%Inh,[16]; [22],0% and 29%
same,%Inh,[17]; [22],24% and 0%
same,%Inh,[18]; [22],3% and 4%
same,%Inh,[19]; [22],20% and 0%
same,%Inh,[20]; [22],8% and 9%
COC(=O)c1c(-c2ccccc2)c2cc(OC)ccc2c(=O)n1Cc1ccccc1,%Inh,[1]; [21],0%
same,%Inh,[2],0%
same,%Inh,[3]; [21],0%
same,%Inh,[4]; [21],0%
same,%Inh,[5],1%
same,%Inh,[6]; [21],12%
same,%Inh,[7],0%
same,%Inh,[8]; [21],28%
same,%Inh,[9]; [21],21%
same,%Inh,[10]; [21],0%
same,%Inh,[11]; [21],0%
same,%Inh,[12]; [21],27%
same,%Inh,[13]; [21],0%
same,%Inh,[14]; [21],37%
same,%Inh,[15]; [21],25%
same,%Inh,[16]; [21],22%
same,%Inh,[17]; [21],0%
same,%Inh,[18]; [21],0%
same,%Inh,[19]; [21],0%
same,%Inh,[20]; [21],0%
Cl.Oc1ccc(-c2nc(-c3ccccc3)[nH]c2-c2ccncc2)cc1 [SB-428218],%Inh,[1]; [21],13%
same,%Inh,[2],0%
same,%Inh,[3]; [21],5%
same,%Inh,[4]; [21],82%
same,%Inh,[5],0%
same,%Inh,[6]; [21],18%
same,%Inh,[7],0%
same,%Inh,[8]; [21],44%
same,%Inh,[9]; [21],0%
same,%Inh,[10]; [21],0%
same,%Inh,[11]; [21],10%
same,%Inh,[12]; [21],62%
same,%Inh,[13]; [21],24%
same,%Inh,[14]; [21],0%
same,%Inh,[15]; [21],0%
same,%Inh,[16]; [21],32%
same,%Inh,[17]; [21],0%
same,%Inh,[18]; [21],0%
same,%Inh,[19]; [21],0%
same,%Inh,[20]; [21],58%
Cc1cccc(-c2nc(Nc3ccncc3)c3ccccc3n2)n1 [GW855857],%Inh,[1]; [21],36%
same,%Inh,[2],65%
same,%Inh,[3]; [21],27%
same,%Inh,[4]; [21],0%
same,%Inh,[5],20%
same,%Inh,[6]; [21],0%
same,%Inh,[7],0%
same,%Inh,[8]; [21],0%
same,%Inh,[9]; [21],0%
same,%Inh,[10]; [21],12%
same,%Inh,[11]; [21],0%
same,%Inh,[12]; [21],0%
same,%Inh,[13]; [21],0%
same,%Inh,[14]; [21],0%
same,%Inh,[15]; [21],0%
same,%Inh,[16]; [21],10%
same,%Inh,[17]; [21],0%
same,%Inh,[18]; [21],7%
same,%Inh,[19]; [21],1%
same,%Inh,[20]; [21],1%
Fc1cccc(COc2nnc(-c3ccc4c(c3)CCO4)o2)c1,%Inh,[1]; [21],100%
same,%Inh,[2],0%
same,%Inh,[3]; [21],0%
same,%Inh,[4]; [21],0%
same,%Inh,[5],0%
same,%Inh,[6]; [21],20%
same,%Inh,[7],11%
same,%Inh,[8]; [21],7%
same,%Inh,[9]; [21],6%
same,%Inh,[10]; [21],0%
same,%Inh,[11]; [21],0%
same,%Inh,[12]; [21],5%
same,%Inh,[13]; [21],0%
same,%Inh,[14]; [21],23%
same,%Inh,[15]; [21],15%
same,%Inh,[16]; [21],37%
same,%Inh,[17]; [21],0%
same,%Inh,[18]; [21],0%
same,%Inh,[19]; [21],0%
same,%Inh,[20]; [21],0%
